Source: PubChem BioAssay (Center for Chemical Genomics, University of Michigan)
Shown is part of a subset that was picked to be rich in hits.
Dicer processing = blocks human Dicer maturation of pre-miR-21 | Q9UPY3 | cat-ELCCA pre-miR-21 Dicer processing, chemiluminescence; hits give high values | z-score at 25 µM | actives 6% (n = 47,000); in the data active = z-score above about 3, passing the limit was not always enough;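 note: plate controls were vehicle for no effect and no enzyme for full effect; higher signal means more uncleaved substrate so more Dicer inhibition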
Target sequence (Q9UPY3 whole entry, looked up): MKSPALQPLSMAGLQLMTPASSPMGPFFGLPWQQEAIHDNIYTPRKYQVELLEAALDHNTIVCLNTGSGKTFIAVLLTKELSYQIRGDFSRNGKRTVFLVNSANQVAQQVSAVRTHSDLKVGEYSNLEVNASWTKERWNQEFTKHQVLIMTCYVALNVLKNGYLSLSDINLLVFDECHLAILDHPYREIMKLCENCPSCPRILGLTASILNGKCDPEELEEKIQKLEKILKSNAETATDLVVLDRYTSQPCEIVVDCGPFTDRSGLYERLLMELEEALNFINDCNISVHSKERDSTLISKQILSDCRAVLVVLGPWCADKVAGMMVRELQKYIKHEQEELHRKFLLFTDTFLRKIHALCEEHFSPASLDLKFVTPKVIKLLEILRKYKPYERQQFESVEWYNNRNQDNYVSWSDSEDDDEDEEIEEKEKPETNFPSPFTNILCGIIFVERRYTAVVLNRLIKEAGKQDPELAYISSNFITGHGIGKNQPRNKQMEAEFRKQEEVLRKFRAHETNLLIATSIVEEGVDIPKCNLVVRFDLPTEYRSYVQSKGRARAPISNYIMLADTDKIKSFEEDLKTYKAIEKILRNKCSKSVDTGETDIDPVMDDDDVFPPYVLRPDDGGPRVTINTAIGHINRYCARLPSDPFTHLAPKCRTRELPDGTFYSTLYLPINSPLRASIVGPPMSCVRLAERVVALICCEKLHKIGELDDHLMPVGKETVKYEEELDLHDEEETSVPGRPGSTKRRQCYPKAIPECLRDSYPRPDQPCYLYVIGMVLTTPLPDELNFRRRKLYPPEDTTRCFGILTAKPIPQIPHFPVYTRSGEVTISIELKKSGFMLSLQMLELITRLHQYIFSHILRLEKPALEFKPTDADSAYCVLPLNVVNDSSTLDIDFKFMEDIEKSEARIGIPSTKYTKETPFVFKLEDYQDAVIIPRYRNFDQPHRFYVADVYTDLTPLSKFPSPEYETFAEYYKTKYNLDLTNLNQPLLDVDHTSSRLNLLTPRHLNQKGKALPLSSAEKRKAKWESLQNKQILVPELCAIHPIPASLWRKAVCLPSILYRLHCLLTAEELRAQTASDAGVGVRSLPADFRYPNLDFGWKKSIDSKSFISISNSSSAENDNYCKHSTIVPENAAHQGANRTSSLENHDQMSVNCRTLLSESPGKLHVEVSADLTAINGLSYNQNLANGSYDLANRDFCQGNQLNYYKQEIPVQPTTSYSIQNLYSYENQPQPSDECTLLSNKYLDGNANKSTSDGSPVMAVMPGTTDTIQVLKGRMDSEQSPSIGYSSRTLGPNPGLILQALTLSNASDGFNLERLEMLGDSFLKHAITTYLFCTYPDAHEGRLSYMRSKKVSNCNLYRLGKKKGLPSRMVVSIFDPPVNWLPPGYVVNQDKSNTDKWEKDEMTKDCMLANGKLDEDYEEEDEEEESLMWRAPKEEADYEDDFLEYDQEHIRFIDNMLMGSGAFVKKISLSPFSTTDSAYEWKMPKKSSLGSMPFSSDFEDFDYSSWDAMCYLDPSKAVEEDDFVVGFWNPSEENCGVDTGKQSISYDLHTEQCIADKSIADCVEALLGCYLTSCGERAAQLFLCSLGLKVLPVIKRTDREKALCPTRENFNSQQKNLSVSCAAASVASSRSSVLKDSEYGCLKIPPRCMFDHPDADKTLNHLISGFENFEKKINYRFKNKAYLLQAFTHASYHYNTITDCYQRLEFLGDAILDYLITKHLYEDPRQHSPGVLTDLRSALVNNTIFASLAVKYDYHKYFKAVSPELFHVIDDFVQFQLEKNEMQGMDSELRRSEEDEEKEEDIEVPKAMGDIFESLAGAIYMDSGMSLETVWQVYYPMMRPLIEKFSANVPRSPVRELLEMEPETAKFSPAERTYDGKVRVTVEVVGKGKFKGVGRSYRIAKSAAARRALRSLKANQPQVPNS
* hit, by the source's call.

SMILES	Dicer processing
c1ccc(Nc2nc3c(s2)Cc2ccccc2-3)cc1	-1.41
COc1ccc(C=Nc2cccc(NC(=O)c3ccccc3O)c2)cc1	1.86
O=c1sn(-c2ccc(F)c(Cl)c2)c(=O)n1C1Cc2ccccc2C1	0.96
CCCn1c(Nc2nc3ccccc3n2C)nc2ccccc21	4.91*
CC(C)(C)Nc1nc(C(N)=O)nc(N2CCOCC2)n1	5.07*
CC12CN3CC(C)(CN(C1)C3C1C(=O)Nc3ccccc31)C2 (stereo not given)	0.12
N#Cc1cn(-c2ccc(Cl)cc2)c(=O)[nH]c1=O	-1.17
Nc1nnc(Sc2nc3c(Cl)cc(Cl)cc3s2)s1	-4.2
CCc1ccc(-n2nnnc2/C=C/N(C)C)cc1	1.7
Oc1ccc2ncccc2c1C(Nc1ccccn1)c1ccc(Cl)cc1 (stereo not given)	1.53
CN(C)c1ccc(C=C(c2ccc(N)cc2)c2ccc(N)cc2)cc1	6.36*
c1ccc(Nc2nc3c(s2)CCCC3)cc1	4.03*
COc1ccc(C2Nc3c(C)cc(C)cc3-c3cc(C)nn32)cc1O (stereo not given)	4.35*
CCS(=O)(=O)N1CCN(Cc2c[nH]c3ccccc23)CC1	3.45*
O=c1[nH]cnc2c(Br)cc(Br)cc12	0.87
Cc1ccc(CN2C(=O)C3C(c4ccc(Cl)cc4)OC4(C(=O)c5ccccc5C4=O)C3C2=O)cc1 (stereo not given)	-0.37
COc1ccc(/C=C/c2nc3n(n2)C=COc2ccccc2-3)cc1	0.55
CC(=O)c1sc2nc(C)cc(C)c2c1N	-1.58
CC(C)NC(=S)N/N=C/c1ccco1	1.2
O=C(c1cc(C(F)(F)F)cc(C(F)(F)F)c1)N1CCc2cc([N+](=O)[O-])ccc21	-1.1
CC(=O)Oc1ccc(CC2SC(=O)NC2=O)cc1 (stereo not given)	-0.85
Cc1ccc(-c2cnc3c(-c4ccccc4)cnn3c2N)cc1	1.84
O=S(=O)(Nc1nc(SCc2ccc(Cl)cc2)n[nH]1)c1ccc(-c2ccccn2)s1	3.36*
COC(=O)Nc1c(-c2ccccc2)nc2ccccn12	-0.09
CC1CCN(c2oc(-c3ccco3)nc2S(=O)(=O)c2ccc(Cl)cc2)CC1	-0.04
SMILES	Dicer processing
O=C(Oc1cc(=O)oc2c1c(=O)n1c3c(cccc23)CC1)c1cccs1	-0.03
COc1cc(C2SCCS2)cc(Br)c1OS(=O)(=O)c1ccc(C)cc1	-7.86
CN(C)S(=O)(=O)n1nc(/C=C/c2ccccc2Cl)nc1-c1ccccc1O	8.11*
COc1ccc(O)c(C2=NN3C(C2)c2cccc(OC)c2OC3c2cc(OC)ccc2OC)c1 (stereo not given)	2.92
COC(=O)c1cnc(N/N=C/C=C/c2ccccc2)nc1C(F)(F)F	1.28
CN(C)NC(=O)NC(=O)c1ccc(Oc2ccc(Cl)cc2)c([N+](=O)[O-])c1	6.22
Cc1[nH]n(-c2nc3ccccc3[nH]2)c(=O)c1C1OC(=O)c2ccccc21 (stereo not given)	3.79*
CC(C)(C)c1cc(C(=O)O)nn1-c1ccccc1	0.69
Cc1ccccc1N1OC2C(=O)N(c3ccccc3)C(=O)C2C1c1ccc(N(C)C)cc1 (stereo not given)	-1.34
O=C(Nc1ccc2c(c1)C(=O)OC2)c1ccno1	-0.84
CC(C)(C)c1ccc(OCc2ccc(C(=O)O)o2)cc1	1.14
COc1cccc(OC)c1C(=O)Oc1ccc2c(=O)c(Oc3ccccc3Br)coc2c1	2.48
Cc1nnc(NC(=O)CN2C(=O)COc3ccc(Cl)cc32)s1	2.07
c1ccc(-c2nc3ccccc3nc2-c2ccccn2)nc1	-1.19
CCOc1cccc(-c2nc3ccc(Br)cc3c(=O)o2)c1	1.25
O=S(=O)(CCc1nc2ccccc2[nH]1)CCc1nc2ccccc2[nH]1	0.33
COC(=O)c1ccccc1C(=O)c1ccc(Cl)cc1	1.1
CCOC(=O)CN1C(=O)C(O)(CC(=O)c2ccc3c(c2)OCO3)c2ccccc21 (stereo not given)	0.9
O=C(c1cccs1)c1cn(CCOc2ccc(F)cc2)c2ccccc12	3.46*
COc1ccccc1Nc1n[nH]c(C)c1[N+](=O)[O-]	1.93
CCOCC(=O)Nc1cc(C)on1	3.14*
COCCN1C(=O)C(=O)/C(=C(/O)c2ccccc2)C1c1ccc(F)cc1 (stereo not given)	-0.15
CCOC(=O)C(NC(=O)c1ccccc1Cl)(Nc1cccc(C)n1)C(F)(F)F (stereo not given)	1.93
Clc1cccc(Cl)c1CSC1=NCCCN1C1CCCCC1	0.49
c1ccc(CCc2nc3ccccc3[nH]2)cc1	3.21*
SMILES	Dicer processing
O=C(NNC(=S)Nc1ccccc1C(F)(F)F)c1ccc(-c2ccc(Cl)cc2)s1	4.3*
CCOC(=O)c1c(C)n(C)c2ccc(OCC(O)CN3CCOCC3)cc12 (stereo not given)	1.89
COC(=O)C1Cc2c([nH]c3ccccc23)C2(CCN(C)CC2)N1 (stereo not given)	0.36
CSC1=N/C(=C\c2ccc(Cl)cc2)C(=O)N1N(C)C	-0.39
CSC(=NC#N)S/C=C/C(=O)c1ccc(Br)cc1	-0.1
Cc1ccc(N2C(=O)c3oc4ccccc4c(=O)c3C2c2cccc(O)c2)nc1 (stereo not given)	1.12
Cc1ccc(C)c(OCCn2cc(C(=O)C3CC3)c3ccccc32)c1	0.54
COc1ccc(C2C3COC(C)(C)CC3=NN2C(C)=O)cc1 (stereo not given)	2.24
Cc1ccc(C2=N/C(=C\c3cccs3)C(=O)O2)cc1[N+](=O)[O-]	-1.08
CCOC(=O)Cc1nnc(NC(=O)Nc2ccccc2)s1	1.73
CC1(C(=O)O)Cc2ccccc2C(=O)O1 (stereo not given)	3.9*
CCN(CC)CCSc1nc(O)c(C)c(=O)[nH]1	2.93
Cn1c(=O)c2c(nc(NCCO)n2CCCc2ccccc2)n(C)c1=O	-0.3
CCN(CC)CCn1c(=O)c(Cc2ccc(OC)cc2)nc2ccccc21	-1.19
c1csc(CNc2nc3ccccc3n2CCN2CCOCC2)c1	2.23
COC(=O)c1ccc(C2Oc3ccccc3C3CC(c4ccccc4O)=NN32)cc1 (stereo not given)	0.57
C=CCOc1ccc(C2C(C(=O)c3cccs3)=C(O)C(=O)N2Cc2cccnc2)cc1 (stereo not given)	-3.76
Cc1ccc(-c2cc(C(F)(F)F)n3ncc(C(=O)Nc4ccc5c(c4)OCO5)c3n2)cc1	-0.12
CC(=O)c1ccc(C#N)c(SCC(=O)c2ccccc2)n1	0.91
Cc1ccc(S(=O)(=O)n2nc(C)cc2C)cc1	0.88
Nc1cccc(-c2nc3cc4sc(-c5cccc(N)c5)nc4cc3s2)c1	0.71
FC(F)(F)c1cccc(NC(=S)Nc2ccccc2C(F)(F)F)c1	-0.33
CCOC(=O)C(O)(NC(=O)c1ccccc1Cl)C(F)(F)F (stereo not given)	0.08
Nc1ncn(C(=O)c2ccccc2)n1	4.55*
CC1CN(C(=S)Nc2cccc(C(F)(F)F)c2)CC(C)O1 (stereo not given)	-0.87
SMILES	Dicer processing
COc1ccc(-c2nnc(Nc3ccc4c(c3)ncn4C)c3ccccc23)cc1	2.59
Cc1ccc(S(=O)(=O)Nc2nc3cc(C)c(C)cc3s2)cc1	-1.49
Cc1ccc2ccc(C(Nc3ccccn3)c3ccccc3)c(O)c2n1 (stereo not given)	5.91*
CN1CCN(S(=O)(=O)c2ccc3ccccc3c2)CC1	-0.65
NC(=O)CNC(=O)COc1ccccc1	-0.24
CCCc1[nH]nc2c1C1(CCN(C(=O)OCC)CC1)C(C#N)=C(N)O2	-1.46
CCOc1ccc(C2Nc3ccccc3-c3cc(C)nn32)cc1 (stereo not given)	3.24*
CCCN1C(=O)C2(/C(=C(/O)c3ccc(C)cc3)C(=O)C(=O)N2CCCOC)c2ccccc21 (stereo not given)	1.22
ON/C=N/c1nc2c(s1)CCc1ccccc1-2	2.28
COC(=O)Cn1cc(C(=O)c2ccccc2)c2ccccc21	3.61*
CCOC(=O)CSc1sc(C(=O)OCC)c(-c2ccc(Cl)cc2)c1C#N	-2.05
CC1=C(C(=O)OCc2ccccc2)C(c2cccnc2)C2=C(CC(c3ccccc3)CC2=O)N1 (stereo not given)	-0.15
CNC(=O)NNC(=O)c1ccc(C(C)(C)C)cc1	-2.39
